According to PubChem BioAssay AID686978 (National Center for Advancing Translational Sciences (NCATS), 2013):
Among all 420,000 compounds or so, about 64,000 (15%) were called active. Roughly 27% stayed inconclusive and do not appear here. The call rests on the fitted dose curve; in most records, active means well fitted inhibition curve with a large enough effect; inconclusive means small, poorly fitted or top-dose-only effect; inactive means flat fitted curve, though single readings scatter. These entries were drawn from the full list. A call without a number means that no potency is given here. Square brackets hold non-standard residues; d marks the D form. Peptide text beside a SMILES is read from it. ξ: configuration not given here. Ac5c = NC1(C(=O)O)CCCC1; ξS = NC(CO)C(=O)O

assay: qHTS for Inhibitors of human tyrosyl-DNA phosphodiesterase 1 (TDP1): qHTS in cells in absence of CPT; conditions: DT40 Tdp1-/- hTDP1 cells, no CPT, ATP luminescence, 48 h; activity change, negative = growth inhibition: at 46.2 µM (top of the series); further: nearly all actives have a fitted effect of over 55% in size
Procedure, shortened: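 Stably hTDP1-transfected Tdp1-null chicken DT40 cells were treated with library compounds minus camptothecin and grown for at least 48 hr at 37 °C, after which cellular ATP was quantified by luminescence.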
Potency means the concentration at half of the fitted maximal effect.

**Q.** Which Potency does the source give for Cc1ccc2oc(=O)c3cnn(CC(=O)N4CCCCCC4)c3c2c1 here?
**A.** Its Potency is “inactive”.

**Q.** With CCC(C)NC(=O)Cn1nc(C(F)(F)F)c2c1CCC2 (centres undefined) as the compound, how does the Potency read?
**A.** Its Potency is “inactive”.

**Q.** Which Potency does the source give for COC(=O)c1cc2occc2n1Cc1nc(-c2ccccc2C)oc1C here?
**A.** Its Potency is “inactive”.

**Q.** With CCCCC(NC(=O)c1cccc(Br)c1)C(=O)O (centres undefined) as the compound, how does the Potency read?
**A.** The Potency was “inactive”.

**Q.** Which Potency does the source give for O=C(CC1NCCNC1=O)Nc1cc(Cl)cc(Cl)c1 (centres undefined) here?
**A.** The Potency was “inactive”.

**Q.** For CCOc1ccc(NC(=O)c2ncoc2-c2ccco2)cc1, which Potency is on record?
**A.** Its Potency is “inactive”.

**Q.** Which Potency does the source give for CCCSc1ncccc1C(=O)O here?
**A.** Its Potency is “inactive”.

**Q.** For CCn1c(SCC(=O)NNC(=O)c2ccc(OC)cc2)nnc1C(C)C, which Potency is on record?
**A.** Its Potency is 20.6 µM (active).

**Q.** For COc1cccc(C(=O)NNS(=O)(=O)c2ccc(F)cc2)c1, which Potency is on record?
**A.** Its Potency is “inactive”.

**Q.** With Cc1ccc(OCCCC(=O)N2CCOCC2)c(C)c1 as the compound, how does the Potency read?
**A.** The Potency was “inactive”.

**Q.** With O=C(O)CC1(CC(=O)Nc2cccc(C(F)(F)F)c2)CCCC1 as the compound, how does the Potency read?
**A.** The Potency was “inactive”.

**Q.** With COc1ccc2c(c1)Cc1sc(NC(=O)c3ccccc3Br)nc1-2 as the compound, how does the Potency read?
**A.** Its Potency is 18.4 µM (active).

**Q.** With CCc1ccc(CN(Cc2ccco2)C(=O)c2ccccc2Cl)cc1 as the compound, how does the Potency read?
**A.** Its Potency is 20.6 µM (active).

**Q.** Which Potency does the source give for Cc1ccc2cc(CCNC(=O)c3c(-c4ccccc4Cl)noc3C)c(=O)[nH]c2c1 here?
**A.** Its Potency is 18.4 µM (active).

**Q.** Which Potency does the source give for COc1ccc2c(CC(=O)OCC(=O)NC(N)=O)coc2c1 here?
**A.** Its Potency is “inactive”.

**Q.** For CCOC(=O)Cc1csc(SCc2cc(=O)oc3cc(O)ccc23)n1, which Potency is on record?
**A.** Its Potency is 13 µM (active).

**Q.** With Cc1[nH]n(C)c(=O)c1C(=O)c1c(-c2c(Cl)cccc2Cl)noc1C as the compound, how does the Potency read?
**A.** Its Potency is “inactive”.

**Q.** With CCn1c(C)c(C)c2cc(C(=O)NCCc3cc(OC)ccc3OC)ccc21 as the compound, how does the Potency read?
**A.** Its Potency is 14.6 µM (active).

**Q.** For CCCCN1CC(C)(C)[C@H](CC(=O)Nc2ccc(Br)cc2)C1=O, which Potency is on record?
**A.** Its Potency is 16.4 µM (active).

**Q.** With CCCC(=O)N(CCN1CCOCC1)c1nc2ccc(OCC)cc2s1 as the compound, how does the Potency read?
**A.** Its Potency is “inactive”.

**Q.** With COc1ccc2[nH]cc(CCN3C(=O)c4ccc(C(=O)O)cc4C3=O)c2c1 as the compound, how does the Potency read?
**A.** The Potency was “inactive”.

**Q.** Which Potency does the source give for NS(=O)(=O)c1ccc(CCNC(=O)COC(=O)COc2cccc(C(F)(F)F)c2)cc1 here?
**A.** Its Potency is “inactive”.

**Q.** For COc1cc(/C=C/C(=O)OCC(=O)NC2CC2)cc(OC)c1OC, which Potency is on record?
**A.** Its Potency is “inactive”.

**Q.** With CC(=O)c1cccc(CN2CCC(CO)(Cc3ccccc3)CC2)c1 as the compound, how does the Potency read?
**A.** Its Potency is “inactive”.

**Q.** With COc1ccc([C@H]2CC(=O)C=C(c3ccc(C)cc3)C2)cc1 as the compound, how does the Potency read?
**A.** Its Potency is “inactive”.

**Q.** With O=C(COc1ccccc1)Nc1nonc1NC(=O)COc1ccccc1 as the compound, how does the Potency read?
**A.** The Potency was “inactive”.

**Q.** For CC(NC(=S)Nc1ccccc1)C1COc2ccccc2O1 (centres undefined), which Potency is on record?
**A.** Its Potency is “inactive”.

**Q.** Which Potency does the source give for CC[C@@H]1CC2=C(C(=O)OC(C)(C)O2)[C@@H](CC)O1 here?
**A.** The Potency was “inactive”.

**Q.** For CCCCN(C)CCNC(=O)CSCc1ccc(C)cc1, which Potency is on record?
**A.** Its Potency is “inactive”.

**Q.** Which Potency does the source give for CCNc1ncc2nc(CCc3ccccc3)c(=O)n(-c3ccc(OC)cc3)c2n1 here?
**A.** The Potency was “inactive”.

**Q.** With COC(=O)[C@@]1(Cc2ccc(F)cc2)[C@H]2c3cc(C(=O)N4CCCC4)n(Cc4ccc(OC(F)(F)F)cc4)c3C[C@H]2CN1C(=O)c1ccccc1 as the compound, how does the Potency read?
**A.** The Potency was 18.4 µM (active).

**Q.** For O=C(NCc1ccccc1)[C@@H]1CSC2c3ccccc3C(=O)N21 (some centres undefined), which Potency is on record?
**A.** The Potency was “inactive”.

**Q.** Which Potency does the source give for c1ccc(-n2nnnc2NC2CCCCCC2)cc1 here?
**A.** Its Potency is “inactive”.

**Q.** With Cc1cc(=O)oc2cc(OCC(=O)Nc3nnc(C4CC4)s3)ccc12 as the compound, how does the Potency read?
**A.** The Potency was “inactive”.

**Q.** Which Potency does the source give for COc1cccc(NCCC(=O)c2cccc([N+](=O)[O-])c2)c1 here?
**A.** Its Potency is 14.6 µM (active).

**Q.** For N/C(=N\OC(=O)CC1CCCCC1)c1ccccc1, which Potency is on record?
**A.** The Potency was “inactive”.

**Q.** With CCCN(CCC)CCNC(=O)c1ccc2c(c1)NC(=O)C(CS(=O)(=O)Cc1cccc(Br)c1)N2 (centres undefined) as the compound, how does the Potency read?
**A.** The Potency was “inactive”.

**Q.** For N#Cc1c(-c2ccccc2)cc(-c2ccccc2)nc1SCC(=O)O, which Potency is on record?
**A.** The Potency was “inactive”.

**Q.** For CCCNCc1cc(OCC)c(OCC(=O)Nc2ccccc2)cc1Br, which Potency is on record?
**A.** Its Potency is “inactive”.

**Q.** For CCc1cc2c(cc3c(=O)n(CC(=O)NCCc4ccc(OC)c(OC)c4)ncn32)s1, which Potency is on record?
**A.** Its Potency is “inactive”.

**Q.** With CCOC(=O)C(CO)NC(=O)C1(NC(C)=O)CCCC1 (centres undefined) (Ac-[Ac5c]-[ξS]-OEt) as the compound, how does the Potency read?
**A.** The Potency was “inactive”.

**Q.** With COc1cc2nc(NCC(C)c3ccccc3)n3nc(-c4ccccc4)nc3c2cc1OC (centres undefined) as the compound, how does the Potency read?
**A.** The Potency was 13 µM (active).

**Q.** With COc1cc(/C=C/C2=CC(C)(C)NC(=S)N2)cc(OC)c1OC as the compound, how does the Potency read?
**A.** The Potency was “inactive”.

**Q.** With C/C(CC(=O)NC(C)c1ccccc1)=N\NC(N)=S (centres undefined) as the compound, how does the Potency read?
**A.** Its Potency is “inactive”.

**Q.** For CC1=C(C(=O)N(C)C)CC(CC(=O)NCCN2CCOCC2)C(=O)N1Cc1ccccc1 (centres undefined), which Potency is on record?
**A.** The Potency was “inactive”.

**Q.** For CC(C)[C@H](NC(=O)Nc1ccc(S(N)(=O)=O)cc1)C(=O)O, which Potency is on record?
**A.** The Potency was “inactive”.

**Q.** With COc1ccc(CCNC(=O)CN(c2ccccc2)S(C)(=O)=O)cc1OC as the compound, how does the Potency read?
**A.** The Potency was “inactive”.

**Q.** Which Potency does the source give for Cc1nnsc1C(=O)N/N=C/c1cccc(C(F)(F)F)c1 here?
**A.** The Potency was “inactive”.

**Q.** For CC1=Nn2c(nnc2-c2ccccc2)SC1, which Potency is on record?
**A.** The Potency was “inactive”.

**Q.** With O=C(c1cccc(Cl)c1)N1CCN(CCc2ccncc2)CC1 as the compound, how does the Potency read?
**A.** The Potency was “inactive”.

**Q.** For O=C(Nc1ccccc1Cl)N1CCC(CN2CCCCC2)CC1, which Potency is on record?
**A.** The Potency was “inactive”.

**Q.** With COC(=O)C1[C@H]2SC(C)(C)C(C(=O)OC)N2C(=O)N1Cc1nc2ccccc2s1 (some centres undefined) as the compound, how does the Potency read?
**A.** Its Potency is “inactive”.

**Q.** For COc1ccc2[nH]c3c(C)c4cc[n+](C)cc4c(C)c3c2c1, which Potency is on record?
**A.** Its Potency is 0.259 µM (active).

**Q.** For Cn1ccsc1=NC(=O)c1cc(S(=O)(=O)N2CCOCC2)ccc1Cl, which Potency is on record?
**A.** Its Potency is “inactive”.

**Q.** With CN1C(=O)c2ccc(NC(=O)C3CCCCC3)cc2C1=O as the compound, how does the Potency read?
**A.** The Potency was “inactive”.

**Q.** With Cc1cc(C)cc(NC(=O)Cn2c(=O)c3ccccc3n3nncc23)c1 as the compound, how does the Potency read?
**A.** The Potency was “inactive”.

**Q.** For O=C(Cc1ccc(Br)cc1)NCCc1ccccc1, which Potency is on record?
**A.** The Potency was “inactive”.

**Q.** Which Potency does the source give for CCN1CCN(c2ccc(/C=C/c3ccnc4ccccc34)cc2)CC1 here?
**A.** The Potency was 17.8 µM (active).

**Q.** With Cc1ccc(CNC(=O)CCCNC(=O)c2ccc(Cl)cc2)n1C as the compound, how does the Potency read?
**A.** Its Potency is “inactive”.

**Q.** Which Potency does the source give for C#CCN1CC(C)/C(=N/O)CC1C (centres undefined) here?
**A.** The Potency was “inactive”.

**Q.** With O=C(CSc1nnc(Cc2ccccc2)n1-c1ccccc1)N1CCOCC1 as the compound, how does the Potency read?
**A.** Its Potency is “inactive”.

**Q.** For Cc1ccccc1C(=O)Nc1ccccc1Sc1ccccc1, which Potency is on record?
**A.** The Potency was “inactive”.

**Q.** For COc1ccc(NC(=S)NCCNC(C)=O)cc1, which Potency is on record?
**A.** Its Potency is “inactive”.

**Q.** For COc1cc(CN(C(=O)c2ccccc2Br)c2ccccn2)cc(OC)c1OC, which Potency is on record?
**A.** Its Potency is 13 µM (active).

**Q.** For CC1CCCCN1S(=O)(=O)c1ccc(S(=O)(=O)N(CC(=O)Nc2ccccc2)Cc2cccs2)cc1 (centres undefined), which Potency is on record?
**A.** The Potency was 25.9 µM (active).

**Q.** With CC1(C(=O)NS(=O)(=O)c2ccccc2)CCN1C(=O)c1ccccc1 (centres undefined) as the compound, how does the Potency read?
**A.** The Potency was “inactive”.

**Q.** With Fc1ccc2nc(N3CCCCC3)sc2c1 as the compound, how does the Potency read?
**A.** Its Potency is “inactive”.

**Q.** For COc1cc(CN2CCNC(=O)C2CC(=O)NCCc2ncccc2C)cc(OC)c1 (centres undefined), which Potency is on record?
**A.** The Potency was “inactive”.

**Q.** With CCc1noc(C)c1C(=O)N1CCCC(N2CCN(c3ccc(F)cc3)CC2)C1 (centres undefined) as the compound, how does the Potency read?
**A.** Its Potency is “inactive”.

**Q.** Which Potency does the source give for CCN(CC)S(=O)(=O)c1ccc(C(=O)N2CCN(C3=NS(=O)(=O)c4ccccc43)CC2)cc1 here?
**A.** The Potency was “inactive”.

**Q.** Which Potency does the source give for O=[N+]([O-])/C=C/c1ccc2c(ccn2Cc2ccccc2)c1 here?
**A.** Its Potency is 4.11 µM (active).

**Q.** For CCN(CC)S(=O)(=O)c1ccc2[nH]cc(C(=O)NCCc3ccccc3)c(=O)c2c1, which Potency is on record?
**A.** Its Potency is 14.6 µM (active).

**Q.** Which Potency does the source give for CSc1nccc(NC(=O)c2ccc(C(C)(C)C)cc2)n1 here?
**A.** The Potency was 7.31 µM (active).

**Q.** For CCCN(CCC)c1c([N+](=O)[O-])c(=O)oc2ccccc12, which Potency is on record?
**A.** Its Potency is “inactive”.
